Screening results from PubChem BioAssay.
Only some compounds are listed: those with a hit (about 2.3% of all), similar ones and a draw of the others.
Tau fibril FP: qHTS for Inhibitors of Tau Fibril Formation, Fluorescence Polarization; Microtubule-associated protein tau (Homo sapiens), P10636; K18 P301L tau heparin fibrillization, Alexa594 FP, 6 h; Potency, µM (titrated, usually from 57.7 µM), inactives show at the highest dose activity, negative = inhibition, hits mostly inhibitors; 280,000 compounds, 0.39% hits; also: potency is read from the fitted curve at half-maximal effect; nearly all actives have a fitted effect of over 55% in size
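Steps: dispense K18 P301L tau (15 uM plus 0.24 uM Alexa 594 tracer, final) in pH 7 sodium acetate; add compound; add heparin (20 uM final); incubate 6 hr, 37 C; add ThT (30 uM final); after 1 hr ambient, read FP.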
Tau ThT inhib: qHTS for Inhibitors of Tau Fibril Formation, Thioflavin T Binding. Potency, µM (highest dose often 57.4 µM), without a hit: at the highest dose activity, negative = inhibition, hits mostly inhibitors. 270,000 compounds, 2.1% hits. AID 1460, 2008. recombinant tau K18 P301L, heparin-induced fibrillization, ThT fluorescence; also: potency is read from the fitted curve at half-maximal effect; nearly all actives have a fitted effect of over 55% in size
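In this qHTS, human K18 P301L tau is incubated with compound and heparin for 6 hr at 37 C, and Thioflavin T fluorescence then reports fibril load.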
Tau fluor counter: Counterscreen qHTS for Inhibitors of Tau Fibril Formation, Fluorescence Polarization | tau K18 P301L (four-repeat tau fragment) Alexa594 fluorescence, heparin fibrillization | Potency, µM (titrated, usually from 57.7 µM), for inactives: at the highest dose activity change, negative = decrease | 280,000 compounds, 0.93% hits | AID 1463, 2008; also: potency is read from the fitted curve at half-maximal effect; nearly all actives have a fitted effect of over 55% in size
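Human K18 P301L tau (15 uM unlabeled plus 0.24 uM Alexa 594-labeled, final) in 100 mM sodium acetate pH 7 was mixed with compound and 20 uM heparin and incubated 6 hr at 37 C.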
USP1 inh: Inhibitors of USP1/UAF1: Primary Screen; Ubiquitin carboxyl-terminal hydrolase 1 (Homo sapiens), O94782; recombinant USP1/UAF1, Ub-Rhodamine cleavage fluorescence; Potency, µM (series often up to 57.1 µM), for inactives: at the highest dose activity change, negative = inhibition, actives largely listed as inhibitors; 390,000 compounds, 0.23% hits; also: potency is read from the fitted curve at half-maximal effect; nearly all actives have a fitted effect of over 60% in size
Target sequence (O94782 whole entry, looked up): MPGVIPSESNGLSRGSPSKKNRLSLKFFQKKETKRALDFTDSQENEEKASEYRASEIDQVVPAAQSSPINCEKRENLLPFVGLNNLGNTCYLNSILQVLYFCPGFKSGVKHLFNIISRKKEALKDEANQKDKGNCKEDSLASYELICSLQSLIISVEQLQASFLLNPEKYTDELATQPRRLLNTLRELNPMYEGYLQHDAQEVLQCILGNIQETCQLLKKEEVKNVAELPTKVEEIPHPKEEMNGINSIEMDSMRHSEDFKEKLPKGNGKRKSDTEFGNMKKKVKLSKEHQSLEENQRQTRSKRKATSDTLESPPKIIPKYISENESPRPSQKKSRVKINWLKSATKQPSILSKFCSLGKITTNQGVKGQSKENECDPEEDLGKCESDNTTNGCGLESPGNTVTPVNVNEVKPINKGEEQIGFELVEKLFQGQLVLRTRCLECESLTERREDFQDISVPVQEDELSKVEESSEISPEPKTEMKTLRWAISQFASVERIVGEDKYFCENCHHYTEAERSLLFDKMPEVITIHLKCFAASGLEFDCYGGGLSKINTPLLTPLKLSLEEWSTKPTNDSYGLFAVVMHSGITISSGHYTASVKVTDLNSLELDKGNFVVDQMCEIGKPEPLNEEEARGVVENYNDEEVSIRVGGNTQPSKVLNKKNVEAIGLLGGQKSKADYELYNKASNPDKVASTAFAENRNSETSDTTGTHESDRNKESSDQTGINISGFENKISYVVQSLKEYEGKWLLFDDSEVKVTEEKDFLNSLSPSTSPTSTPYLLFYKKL
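High-throughput fluorogenic screen: 1nM USP1/UAF1 complex, Ub-Rho substrate 150nM final, 50mM HEPES pH 7.8 with 0.5mM EDTA, 0.1 mg/ml BSA, 1mM TCEP and 0.01% Tween-20.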
Coupling enz: qHTS Assay for Inhibitors of Fructose-1,6-bisphosphate Aldolase from Giardia Lamblia: Coupling assay counterscreen; AID 2472, 2010; coupling enzyme system counterscreen, AmpLite Red fluorescence; 290,000 compounds, 0.67% hits; activity change, negative = inhibition, % at 58.2 µM, hits read low; in the data active = activity change below about -30%
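Final compound at 57.5 uM, incubated 10 min at RT with coupling enzyme reagent (glyceraldehyde-3-phosphate), then 20 min with substrate and AmpLite Red detection. Fluorescence read at 525/598 nm; tests interference with the coupling assay, not aldolase inhibition.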
* = called active by the depositor; ? = inconclusive; . = no result given; ! = not confirmed by another sample; [ ] = dose if it differs, or a comment. Unless noted, calls follow the shape of the dose curve; as a rule, active = well fitted curve in the direction sought with a large enough effect; inconclusive = small, poorly fitted or top-dose-only effect, or another doubt; inactive = no such curve, though single readings can be large; an effect the other way counts as inactive or inconclusive. % is scaled to controls: 0 for no effect and ±100 for the full control effect.

SMILES	Tau fibril FP	Tau ThT inhib	Tau fluor counter	USP1 inh	Coupling enz
Oc1ccccc1/C=N/NC(=S)NC1CC2CC1C1C=CCC21 (centres undefined)	-13%	-11%	13µM*[quencher]	-13%	-2
Nc1c(C(=O)O)ccc2c1C(=O)c1ccccc1C2=O	-11%	10µM*	-29%	-26%	7
Cc1cc(/C=C2/C(=O)N(C)C(=S)N2C)ccc1N1CCCC1	-3%	4µM*	?	?	0
O=C(CCCOc1ccc(Cl)cc1Cl)N/N=C/c1ccc(Cl)cc1	?	5%	-17%	-7%	-11
Cc1[nH]c2ccccc2c(=O)c1C(=O)/C=C/c1ccccc1	-10%	.	-3%	-5%	-3
CCN(CC(=O)NCc1cccs1)C(=O)c1ccc(NS(=O)(=O)c2ccc(C(C)=O)cc2)cc1	.	.	.	-17%	.
CC(=O)Oc1ccc(N(C(C)=O)S(=O)(=O)c2ccc(C)cc2C)c2ccccc12	.	.	.	-26%	0
O=C1C2=C(Nc3ccccc3SC2c2ccc(Cl)c(Cl)c2)c2ccccc21 (centres undefined)	?	?	?	-17%	.
COc1cccc(-c2nnc(SCC(=O)N(C)c3ccccc3)o2)c1	5%	-2%	-7%	6%	.
CCOc1ccc(CCNC(=O)CSc2nnnn2-c2ccccc2Cl)cc1OCC	7%	?	-24%	-25%	.
CCOc1ccc(CCNC(=O)C2CCN(Cc3nc(-c4ccc(OC)c(OC)c4)oc3C)CC2)cc1OCC	-2%	-5%	-1%	?	.
Nc1ccc2oc(-c3ccc4nc[nH]c4c3)nc2c1	4%	14µM*	?	-10%	0
Cc1ccccc1NC(=S)NCCc1c[nH]c2ccccc12	6%	-13%	-22%	-19%	1
COc1ccc(/C=N/NC(=O)CCn2c3ccccc3c3ccccc32)cc1O	-10%	?	18µM*[quencher]	-18%	-1
Cc1cc(/C=C2\SC(=S)NC2=O)c(C)n1C1CC1	5%	13µM*	-28%	?	4
CCN(C(=O)CN1CCN(c2ccc(O)cc2)CC1)c1c(N)n(Cc2ccccc2)c(=O)[nH]c1=O	?	28µM*	-27%	-4%	-39*
Cc1ccc(C2NC(=O)NC3=C2CCc2ccccc23)cc1 (centres undefined)	-1%	?	-4%	-15%	-40*
Cc1ccc(C)c(N2CCN(C(=O)c3cc(C)nc4c3c(C)nn4-c3cccc(F)c3)CC2)c1	-2%	-11%	-15%	-5%	.
CCS(=O)(=O)c1ncc(Cl)c(C(=O)Nc2c(C(=O)Nc3cccc(C)c3)oc3ccccc23)n1	-11%	4µM*	?	-18%	.
Cc1ccccc1N=Nc1c(O)[nH]c2ccccc12	.	.	.	-10%	.
O=C(Nc1ccccc1)Nc1ccc(Cl)nc1Cl	.	.	.	-1%	.
CCCC[C@H]1COCCS(=O)(=O)N1Cc1cccc([N+](=O)[O-])c1	.	.	.	-25%	1
Nc1c(S(=O)(=O)c2ccccc2)c2nc3ccccc3nc2n1/N=C/c1ccco1	-8%	28µM*	?	-22%	-4
Cc1c(NC(=S)N/N=C/c2cc([N+](=O)[O-])ccc2O)c(=O)n(-c2ccccc2)n1C	-1%	32µM*	-26%	-20%	9
Cc1ccccc1Nc1sc(C(=O)c2ccc(F)cc2)c(N)c1C(=O)NCCc1ccccc1	-1%	?	?	-11%	.
SMILES	Tau fibril FP	Tau ThT inhib	Tau fluor counter	USP1 inh	Coupling enz
O=C(O)c1ccc(N/N=C/c2ccc3nccnc3c2)cc1	-4%	3.5µM*	-19%	-19%	-1
CCOc1ccc2[nH]c(=O)c(CN(Cc3ccco3)Cc3nnnn3Cc3ccccc3)cc2c1	-7%	?	-18%	-7%	3
O=C(c1ccc(-n2ccnc2)cc1)N1CCCC(CO)(Cc2cccc(Cl)c2)C1 (centres undefined)	.	.	.	-6%	0
COC(=O)CCCC1=CC2=CC(=O)C(C)(OC(=O)c3cccs3)C(=O)C2=CN1CCN1CCOCC1 (centres undefined)	-10%[11.6 µM]	-17%[11.5 µM]	-13%[11.6 µM]	?	-38*!
O=C(Nc1ccccc1)C(Cl)C(=O)c1ccccc1 (centres undefined)	.	.	.	-20%	-2
O=C(/C=C/c1ccc(N2CCCCC2)c([N+](=O)[O-])c1)c1ccc(O)cc1	?	11µM*	16µM*[quencher]	-31%	-1
CC(=O)OCC1=C(C(=O)O)N2C(=O)[C@@H](NC(=O)Cc3cccs3)[C@H]2SC1	?	?	-15%	16%	-4
Cc1nc(C)c(-c2ccc(SCc3ccc([N+](=O)[O-])cc3)nn2)s1	.	.	.	-3%	.
COc1cc(/C=N/Nc2nc3ccccc3o2)cc(OC)c1O	8%	14µM*	?	-10%	-11
NS(=O)(=O)c1ccc(N=Nc2c(O)ccc3ccccc23)cc1	0%	1.1µM*	-26%	-18%	-7
Cc1oc(C)c2c(=O)ccc3c(c12)OC(N)=C(C#N)C3c1ccc(F)cc1 (centres undefined)	?	25µM*	?	-8%	-43*
Cc1nc(N2CCOCC2)c2c(C(=O)N3CCN(c4ccc(Cl)cc4)CC3)c(C)oc2n1	-5%	-1%	-9%	-22%	.
O=C(Cn1cnc2ccccc2c1=O)NCCC(=O)Nc1ccccc1C(F)(F)F	.	.	.	-22%	1
Cc1ccc(CNc2ccc(-c3nc(-c4ccco4)no3)cc2[N+](=O)[O-])cc1	?	-2%	-19%	-18%	.
C=CCCN(Cc1ccc(OC)cc1)S(=O)(=O)c1ccccc1Br	.	.	.	.	2
CCOc1cc(S(=O)(=O)NCCc2c(C)[nH]c3ccc(C)cc23)ccc1Br	15%	?	3.5µM*[quencher]	-23%	.
Cc1ccccc1S(=O)(=O)NC1OC(=O)C(Oc2ccccc2)=C1Br (centres undefined)	-11%	-18%	0%	-22%	0
CCOc1cc(Br)c(Br)c(C=Nc2ccc(NC(C)=O)cc2)c1O	-3%	6.3µM*	-12%	-9%	3
CC(C)(C)c1csc(NC(=O)c2ccc(Cl)s2)n1	-1%	-18%	-22%	-19%	9
c1ccc(CCNCCCOc2cccc3ccccc23)cc1	.	.	.	-5%	0
CN(c1ccccc1)S(=O)(=O)c1cccc(NC(=O)c2ccc3ncsc3c2)c1	?	-7%	16µM*[quencher]	-23%	1
N#Cc1ccc2c(c1)NC(=O)C1CCCN21 (centres undefined)	?	20µM*	-17%	-21%	-2
Cc1cnc(C(=O)Nc2ccc(F)cc2)cn1	-7%	4%	2%	-17%	-1
Nc1ccc2ncccc2c1	?	16µM*	-21%	?	-39*
O=c1c2c(-c3ccccc3)csc2ncn1/N=C/c1c2ccccc2cc2ccccc12	-11%	-2%	-10%	?	-4
